Data published in the supplement of paper PMC10849652.
About 7,900 targets were measured; listed, in parts, are those with a hit and a random draw of the rest. About 0.6% of all pairs of compound and target were hits. Unmarked numbers belong to inactive results.

Tests used:
Assay in all cases: log2 fold change, soluble protein after heating vs DMSO (PISA); higher = thermal stabilisation; K562 cells, 10 uM, 30 min; active = over 0.2 and 3.5 SD of the protein, either way, in both replicates (recomputed)
[1] = compound: Cc1ccc(NC(=O)c2ccc(CN3CC[C@H](N(C)C)C3)c(C(F)(F)F)c2)cc1Nc1nccc(-c2cncnc2)n1 [bafetinib]
Method in brief: (§1)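 K562 cells at 2×10^6 cells/mL were given 10 μM compound for 30 min. Aliquots then went through 3 min of heating across 48°C-58°C, were pooled, and were extracted in PBS with 0.5% NP-40 at 4°C, and the supernatant after 21,000xg for 90 min was quantified by TMTpro 16plex LC-MS/MS with channel sums equalised. Thermal stability relative to control samples, from duplicates, is given as log2 fold change.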

[2] = compound: Cc1cccc(CC(=O)N2CCc3c2ccc(-c2cn(C)c4ncnc(N)c24)c3F)n1
Method in brief: as §1

[3] = compound: Cc1cn(-c2cc(NC(=O)c3ccc(C)c(Nc4nccc(-c5cccnc5)n4)c3)cc(C(F)(F)F)c2)cn1 [nilotinib]
Method in brief: as §1

[4] = compound: Cc1nc(Nc2n[nH]c3c2CN(C(=O)N[C@H](CN(C)C)c2ccccc2)C3(C)C)c2sccc2n1
Method in brief: as §1

[5] = compound: Cc1nc(Nc2ncc(C(=O)Nc3c(C)cccc3Cl)s2)cc(N2CCN(CCO)CC2)n1 [dasatinib]
Method in brief: as §1

[6] = compound: Cc1ncc(-c2ccnc(Nc3ccc(S(C)(=O)=O)cc3)n2)n1C(C)C
Method in brief: as §1

[7] = compound: Cn1cc(-c2ccc3c(c2)CCN3C(=O)Cc2cccc(C(F)(F)F)c2)c2c(N)ncnc21
Method in brief: as §1

[8] = compound: Cn1cc(-c2ccc3nnc(C(F)(F)c4ccc5ncccc5c4)n3n2)cn1
Method in brief: as §1

[9] = compound: Cn1cncc1[C@@](N)(c1ccc(Cl)cc1)c1ccc2c(c1)c(-c1cccc(Cl)c1)cc(=O)n2C [tipifarnib]
Method in brief: as §1

[10] = compound: FC(F)(F)c1ccc(/C=C/c2nc(COc3ccc(CCCCn4ccnn4)cc3)co2)cc1 [mubritinib]
Method in brief: as §1

[11] = compound: NC(=O)Nc1cc(-c2cccc(F)c2)sc1C(=O)N[C@H]1CCCNC1
Method in brief: as §1

[12] = compound: NC(=O)c1cnc(N[C@@H]2CCCC[C@@H]2N)nc1Nc1cccc(-n2nccn2)c1
Method in brief: as §1

[13] = compound: NC1(c2ccc(-c3nc4ccn5c(=O)[nH]nc5c4cc3-c3ccccc3)cc2)CCC1
Method in brief: as §1

[14] = compound: NCC(=O)Nc1ccc(-n2nc(C(F)(F)F)cc2-c2ccc3c(ccc4ccccc43)c2)cc1
Method in brief: as §1

[15] = compound: Nc1ccccc1NC(=O)c1ccc(CNC(=O)OCc2cccnc2)cc1 [entinostat]
Method in brief: as §1

[16] = compound: O=C(CCCCCCC(=O)Nc1ccccc1)NO [vorinostat]
Method in brief: as §1

[17] = compound: O=C(CCCCCCNC(=O)c1cnc(N(c2ccccc2)c2ccccc2Cl)nc1)NO [citarinostat]
Method in brief: as §1

[18] = compound: O=C(O)c1ccc2c(c1)nc(Nc1cccc(Cl)c1)c1ccncc12 [silmitasertib]
Method in brief: as §1

[19] = compound: O=C1NC(=O)C(c2cnc3ccccn23)=C1c1cn2c3c(cc(F)cc13)CN(C(=O)N1CCCCC1)CC2
Method in brief: as §1

[20] = compound: c1cc(OCCN2CCCCC2)cc(-c2n[nH]c3ccc(-c4nnc[nH]4)cc23)c1
Method in brief: as §1

UniProt O75376, sequence (O75376 whole entry, looked up): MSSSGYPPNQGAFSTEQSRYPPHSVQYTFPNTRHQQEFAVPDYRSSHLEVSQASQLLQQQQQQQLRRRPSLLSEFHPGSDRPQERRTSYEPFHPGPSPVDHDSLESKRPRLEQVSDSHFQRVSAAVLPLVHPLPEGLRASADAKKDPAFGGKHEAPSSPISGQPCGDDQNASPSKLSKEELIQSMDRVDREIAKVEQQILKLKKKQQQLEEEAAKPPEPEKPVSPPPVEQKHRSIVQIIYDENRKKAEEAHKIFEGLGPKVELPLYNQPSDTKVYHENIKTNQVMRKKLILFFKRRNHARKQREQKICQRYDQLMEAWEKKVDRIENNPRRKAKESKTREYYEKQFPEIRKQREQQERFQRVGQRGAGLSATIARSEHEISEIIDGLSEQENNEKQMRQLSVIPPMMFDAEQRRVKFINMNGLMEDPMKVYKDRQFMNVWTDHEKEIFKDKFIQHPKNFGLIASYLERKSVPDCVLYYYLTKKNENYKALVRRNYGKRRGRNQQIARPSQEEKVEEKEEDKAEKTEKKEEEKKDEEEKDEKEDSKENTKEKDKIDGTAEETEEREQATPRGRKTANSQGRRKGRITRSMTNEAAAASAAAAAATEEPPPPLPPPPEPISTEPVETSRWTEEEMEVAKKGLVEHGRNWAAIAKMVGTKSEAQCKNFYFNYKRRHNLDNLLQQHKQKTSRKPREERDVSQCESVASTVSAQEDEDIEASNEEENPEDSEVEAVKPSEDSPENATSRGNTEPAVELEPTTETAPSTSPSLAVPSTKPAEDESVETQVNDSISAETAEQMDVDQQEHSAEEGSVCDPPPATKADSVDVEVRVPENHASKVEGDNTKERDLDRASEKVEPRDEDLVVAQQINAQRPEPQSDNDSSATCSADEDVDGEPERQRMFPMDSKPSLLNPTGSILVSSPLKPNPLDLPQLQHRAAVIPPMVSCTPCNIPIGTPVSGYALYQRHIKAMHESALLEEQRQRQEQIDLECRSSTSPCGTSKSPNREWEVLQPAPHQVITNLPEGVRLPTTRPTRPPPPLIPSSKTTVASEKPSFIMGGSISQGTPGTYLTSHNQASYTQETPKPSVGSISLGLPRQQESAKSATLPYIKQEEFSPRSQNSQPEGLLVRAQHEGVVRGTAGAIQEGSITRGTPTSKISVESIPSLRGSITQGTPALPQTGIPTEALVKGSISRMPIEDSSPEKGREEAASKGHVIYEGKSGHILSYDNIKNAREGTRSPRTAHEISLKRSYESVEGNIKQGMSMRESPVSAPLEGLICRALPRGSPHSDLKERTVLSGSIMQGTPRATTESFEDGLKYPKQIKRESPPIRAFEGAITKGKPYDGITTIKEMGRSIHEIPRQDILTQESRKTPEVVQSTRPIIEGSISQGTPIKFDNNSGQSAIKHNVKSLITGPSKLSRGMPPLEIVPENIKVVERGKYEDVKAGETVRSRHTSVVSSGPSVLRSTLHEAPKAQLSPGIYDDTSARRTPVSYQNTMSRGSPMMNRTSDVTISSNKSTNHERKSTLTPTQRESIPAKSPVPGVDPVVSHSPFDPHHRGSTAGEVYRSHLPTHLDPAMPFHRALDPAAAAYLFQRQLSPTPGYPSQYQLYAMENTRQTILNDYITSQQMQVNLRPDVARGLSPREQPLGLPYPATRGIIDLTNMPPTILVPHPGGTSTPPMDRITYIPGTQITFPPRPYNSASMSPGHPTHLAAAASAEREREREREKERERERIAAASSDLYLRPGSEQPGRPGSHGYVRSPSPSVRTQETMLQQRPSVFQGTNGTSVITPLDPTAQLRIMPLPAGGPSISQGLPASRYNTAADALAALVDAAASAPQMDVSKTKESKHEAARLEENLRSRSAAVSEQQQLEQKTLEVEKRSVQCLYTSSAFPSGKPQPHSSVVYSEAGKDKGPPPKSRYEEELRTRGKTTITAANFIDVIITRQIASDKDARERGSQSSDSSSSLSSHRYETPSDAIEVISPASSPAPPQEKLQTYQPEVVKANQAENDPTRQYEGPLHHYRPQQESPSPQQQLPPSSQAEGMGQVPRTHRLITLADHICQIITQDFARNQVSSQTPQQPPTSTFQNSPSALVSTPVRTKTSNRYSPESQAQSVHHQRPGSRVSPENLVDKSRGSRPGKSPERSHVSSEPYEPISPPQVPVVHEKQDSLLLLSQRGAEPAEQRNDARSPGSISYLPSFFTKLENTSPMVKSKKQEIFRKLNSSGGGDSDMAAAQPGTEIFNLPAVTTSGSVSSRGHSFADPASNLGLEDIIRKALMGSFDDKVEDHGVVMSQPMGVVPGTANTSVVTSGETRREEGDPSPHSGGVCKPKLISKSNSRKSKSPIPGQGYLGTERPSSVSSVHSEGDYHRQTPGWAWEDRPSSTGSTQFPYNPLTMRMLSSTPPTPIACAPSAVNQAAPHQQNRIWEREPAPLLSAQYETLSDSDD
UniProt Q01804, sequence (Q01804 whole entry, looked up): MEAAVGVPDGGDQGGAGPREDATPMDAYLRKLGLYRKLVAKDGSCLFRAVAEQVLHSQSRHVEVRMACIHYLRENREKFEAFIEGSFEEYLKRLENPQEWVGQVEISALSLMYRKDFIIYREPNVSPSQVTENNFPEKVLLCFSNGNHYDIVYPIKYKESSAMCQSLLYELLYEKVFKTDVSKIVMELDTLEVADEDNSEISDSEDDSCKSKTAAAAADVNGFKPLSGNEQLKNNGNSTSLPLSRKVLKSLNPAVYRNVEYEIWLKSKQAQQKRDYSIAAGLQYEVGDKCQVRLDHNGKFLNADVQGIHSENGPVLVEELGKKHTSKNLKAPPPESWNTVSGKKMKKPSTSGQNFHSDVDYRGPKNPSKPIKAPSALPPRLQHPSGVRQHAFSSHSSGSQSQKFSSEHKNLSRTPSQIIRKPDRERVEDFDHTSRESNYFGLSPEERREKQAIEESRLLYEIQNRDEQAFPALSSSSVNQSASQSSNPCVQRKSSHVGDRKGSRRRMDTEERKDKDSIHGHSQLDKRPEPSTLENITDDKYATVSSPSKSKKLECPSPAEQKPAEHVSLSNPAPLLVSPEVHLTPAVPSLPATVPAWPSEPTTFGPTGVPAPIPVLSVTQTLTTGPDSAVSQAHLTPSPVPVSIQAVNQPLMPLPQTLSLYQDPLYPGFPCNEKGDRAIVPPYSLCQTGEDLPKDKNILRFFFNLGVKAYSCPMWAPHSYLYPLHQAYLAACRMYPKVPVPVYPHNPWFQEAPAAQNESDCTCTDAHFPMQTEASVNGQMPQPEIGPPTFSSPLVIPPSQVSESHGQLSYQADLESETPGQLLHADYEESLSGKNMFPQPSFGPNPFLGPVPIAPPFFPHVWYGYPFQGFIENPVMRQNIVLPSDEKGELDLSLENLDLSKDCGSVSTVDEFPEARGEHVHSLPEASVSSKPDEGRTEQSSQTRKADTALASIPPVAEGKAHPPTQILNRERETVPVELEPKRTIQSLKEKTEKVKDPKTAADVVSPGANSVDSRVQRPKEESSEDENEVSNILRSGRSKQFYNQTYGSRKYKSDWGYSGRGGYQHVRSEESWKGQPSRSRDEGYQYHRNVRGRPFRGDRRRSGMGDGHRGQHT
UniProt Q15003, sequence (Q15003 whole entry, looked up): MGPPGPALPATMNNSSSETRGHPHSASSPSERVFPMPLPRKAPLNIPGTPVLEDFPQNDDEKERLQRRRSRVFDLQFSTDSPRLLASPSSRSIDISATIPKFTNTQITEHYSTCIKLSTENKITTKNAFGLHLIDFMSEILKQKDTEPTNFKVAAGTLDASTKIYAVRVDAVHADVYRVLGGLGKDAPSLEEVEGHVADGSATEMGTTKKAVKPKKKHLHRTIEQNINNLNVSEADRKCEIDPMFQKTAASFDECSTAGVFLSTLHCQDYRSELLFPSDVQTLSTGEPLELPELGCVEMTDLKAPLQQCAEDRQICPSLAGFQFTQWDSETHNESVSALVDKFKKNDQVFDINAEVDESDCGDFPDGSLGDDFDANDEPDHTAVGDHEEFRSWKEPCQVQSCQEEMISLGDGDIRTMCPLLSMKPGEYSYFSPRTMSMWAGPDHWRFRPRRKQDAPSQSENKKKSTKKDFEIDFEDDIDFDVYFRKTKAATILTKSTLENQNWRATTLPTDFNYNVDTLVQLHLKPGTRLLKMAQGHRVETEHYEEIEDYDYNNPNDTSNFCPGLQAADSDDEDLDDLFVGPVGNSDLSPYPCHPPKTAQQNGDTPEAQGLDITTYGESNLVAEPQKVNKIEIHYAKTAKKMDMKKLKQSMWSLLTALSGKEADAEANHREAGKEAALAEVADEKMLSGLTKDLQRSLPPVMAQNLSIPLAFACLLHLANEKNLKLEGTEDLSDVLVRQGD
UniProt Q8NBF2, sequence (Q8NBF2 whole entry, looked up): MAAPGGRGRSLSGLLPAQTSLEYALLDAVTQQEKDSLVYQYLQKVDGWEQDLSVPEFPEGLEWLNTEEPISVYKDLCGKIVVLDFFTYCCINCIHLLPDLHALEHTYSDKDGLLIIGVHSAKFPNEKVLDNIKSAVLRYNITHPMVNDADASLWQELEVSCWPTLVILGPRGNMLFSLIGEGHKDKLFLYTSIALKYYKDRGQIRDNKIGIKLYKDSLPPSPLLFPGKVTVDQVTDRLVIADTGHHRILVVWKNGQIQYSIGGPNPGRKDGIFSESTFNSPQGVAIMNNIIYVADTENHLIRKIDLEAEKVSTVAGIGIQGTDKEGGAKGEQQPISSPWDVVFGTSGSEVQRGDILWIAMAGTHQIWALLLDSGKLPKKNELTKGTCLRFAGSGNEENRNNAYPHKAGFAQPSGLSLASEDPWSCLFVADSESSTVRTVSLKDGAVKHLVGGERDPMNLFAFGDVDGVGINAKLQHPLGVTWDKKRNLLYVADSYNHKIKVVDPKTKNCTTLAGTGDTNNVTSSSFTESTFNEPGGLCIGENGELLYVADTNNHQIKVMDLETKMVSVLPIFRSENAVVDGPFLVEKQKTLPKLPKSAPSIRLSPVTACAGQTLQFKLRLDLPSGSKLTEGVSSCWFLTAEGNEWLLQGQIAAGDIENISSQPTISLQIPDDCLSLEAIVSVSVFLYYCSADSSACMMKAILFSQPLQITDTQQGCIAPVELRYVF

Target	log2 fold change [1]	log2 fold change [2]	log2 fold change [3]	log2 fold change [4]	log2 fold change [5]	log2 fold change [6]	log2 fold change [7]	log2 fold change [8]	log2 fold change [9]	log2 fold change [10]	log2 fold change [11]	log2 fold change [12]	log2 fold change [13]	log2 fold change [14]	log2 fold change [15]	log2 fold change [16]	log2 fold change [17]	log2 fold change [18]	log2 fold change [19]	log2 fold change [20]
NHLRC2 (UniProt Q8NBF2)	-0.141	0.002	-0.05	-0.004	-0.052	-0.001	0.042	0.006	-0.024	0.058	-0.077	-0.02	-0.171	-0.065	0.009	0.02	-0.007	0.009	-0.063	-0.015
MUL1 (UniProt Q969V5)	-0.018	0.042	0.004	0.044	0.011	-0.059	0.036	0.016	-0.037	-0.023	-0.029	-0.041	0.648 (active)	-0.024	-0.007	0.086	-0.002	-0.018	-0.021	-0.049
OTUD4 (UniProt Q01804)	0.069	-0.016	0.037	-0.039	0.046	-0.077	-0.082	-0.09	0.064	-0.024	0.006	0.026	0.071	0.001	-0.051	0.016	-0.016	0.02	0.033	-0.061
NTMT1 (UniProt Q9BV86)	0.009	0.068	0.056	0	-0.036	0.023	0.073	0.076	0.043	0.138	-0.035	0.027	0.077	-0.002	0.024	-0.089	-0.069	-0.028	-0.029	–
OPA1 isoform 2 (UniProt O60313)	-0.022	0.069	-0.039	-0.025	-0.169	-0.004	0.054	-0.031	-0.12	0.062	-0.046	-0.054	-0.165	-0.072	0.024	0.033	0.05	-0.027	-0.033	-0.048
MTMR14 (UniProt Q8NCE2)	-0.051	-0.089	-0.023	-0.04	-0.063	0.016	-0.006	-0.084	-0.035	0.058	-0.02	-0.08	-0.087	-0.075	0.024	0.093	0.08	0.071	-0.081	0.039
MRPS15 (UniProt P82914)	0.126	0.159	-0.33	0.056	-0.046	0.07	0.05	0.032	-0.105	0.172	0.039	0.06	-0.057	0.119	0.072	0.077	0.028	-0.114	0.085	-0.031
MMS19 isoform 8 (UniProt Q96T76)	-0.014	0.092	-0.038	-0.027	-0.205	-0.002	-0.021	0.02	-0.055	-0.019	0.01	-0.026	-0.157	-0.072	0.066	0.017	0.097	0.085	-0.003	-0.007
NCAPH (UniProt Q15003)	0.015	0.022	-0.055	-0.049	-0.121	0.041	-0.057	0.019	-0.102	0.019	-0.086	-0.036	-0.092	-0.043	0.038	0.029	0.029	0.098	0	-0.009
NCKAP1 isoform 2 (UniProt Q9Y2A7)	-0.028	0.08	-0.016	-0.045	-0.096	-0.04	0.04	-0.004	-0.005	0.002	0.066	-0.009	-0.12	-0.025	0.024	0.063	0.015	-0.029	-0.055	0.046
OXSR1 (UniProt O95747)	-0.014	-0.012	-0.083	-0.029	-0.179	0.031	0.038	0.005	-0.117	-0.05	-0.014	-0.048	-0.151	-0.064	0.031	0.042	0.045	-0.071	-0.007	0.018
NR2C2AP isoform 2 (UniProt Q86WQ0)	0.037	0.03	-0.072	0.003	-0.095	-0.008	0.028	-0.016	0.007	0.072	-0.082	-0.131	-0.05	-0.094	-0.02	-0.027	0.079	0.062	-0.092	-0.035
MIS12 (UniProt Q9H081)	-0.05	0.017	-0.062	-0.048	-0.114	0.037	-0.028	0.005	0.016	0.071	0.016	-0.084	-0.079	-0.101	0.027	0.123	0.014	0.016	0.02	-0.081
NCOR1 (UniProt O75376)	-0.009	-0.056	0.182	-0.046	-0.091	0.058	0.041	-0.049	0.103	0.041	0.096	-0.057	-0.005	-0.072	0.007	-0.059	-0.028	0.001	-0.044	-0.024
MSH3 (UniProt P20585)	-0.012	0.051	-0.046	-0.014	-0.038	0.052	-0.032	0.009	-0.029	0.167	-0.175	-0.001	-0.126	-0.007	-0.032	-0.017	0.031	0.034	-0.069	-0.019
NEDD4L (UniProt Q96PU5)	-0.037	-0.062	0.015	-0.134	-0.103	0.031	-0.097	-0.078	-0.022	0.01	-0.045	-0.062	-0.06	-0.074	0.075	0.062	-0.001	0.114	-0.006	-0.034
